Assay results published in PubChem BioAssay (NCATS).
Records with an inconclusive call do not appear. Entries that show only a call come without a potency. Unmarked numbers belong to inactive results. Activity calls are given as the source filed them. Calls follow the shape of the dose curve; as a rule, active = well fitted inhibition curve with a large enough effect; inconclusive = small, poorly fitted or top-dose-only effect; inactive = flat fitted curve, though single readings scatter. Where a SMILES comes first, the peptide text is derived from it. [ ]: non-standard residue; d: D form. PhLac = O=C(O)[CH](O)Cc1ccccc1; NMeV = CN[CH](C(=O)O)C(C)C

Experiments:
CRL-7250 = normal cell line; test: Cytotoxic Profiling of Annotated Libraries Using Quantitative High-Throughput Screening (AID 1296008); conditions: Five cell lines viability, CellTiter-Glo ATP luminescence, 48-72 h; max response: active compounds read low; also: potency is read from the fitted curve at half-maximal effect
Outline: (§1)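 Cells exposed to compounds for 48 or 72 hr at 37 degrees Celsius. Viability read as ATP-coupled luminescence with CellTiter-Glo after 10 min at room temperature.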

HEK293 = test: as above; conditions: Five cell lines viability, CellTiter-Glo ATP luminescence, 48-72 h; max response: active compounds read low
Outline: as §1

HaCat [1] = test: as above; conditions: Five cell lines viability, CellTiter-Glo ATP luminescence, 48-72 h; max response: active compounds read low
Outline: as §1

KB-3-1 = test: as above; conditions: Five cell lines viability, CellTiter-Glo ATP luminescence, 48-72 h; max response: active compounds read low
Outline: as §1

NIH3T3 = test: as above; conditions: Five cell lines viability, CellTiter-Glo ATP luminescence, 48-72 h; max response: active compounds read low
Outline: as §1

HEK293T = test: qHTS assay to identify novel small-molecules to repurpose for Merkel cell carcinoma treatment (AID 1296009); conditions: MCC and control cell lines, CellTiter-Glo viability, 72 h; series mostly up to 44.8 µM
Outline: (§2)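 Cells were incubated with compound for 72 hr at 37 degree celsius before CellTiter-Glo addition. Luminescence was normalized with no-cell wells as full cytotoxicity and DMSO as baseline.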

HACAT [2] = test: as above; conditions: MCC and control cell lines, CellTiter-Glo viability, 72 h; at 44.8 µM (top of the series) unless noted
Outline: as §2

TAB113 = test: qHTS profiling for inhibitors of Plasmodium falciparum proliferation (AID 504749); conditions: P. falciparum in erythrocytes, SYBR Green DNA, 72 h; series mostly up to 28.7 µM
Outline: (§3)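 Readout was DNA-dye fluorescence from lysed cultures, ex 485/em 535 nm. Parasitized red cells had grown 72 h with compound; data scaled between 0.29 uM artemisinin and DMSO wells and corrected using vehicle-only plates.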

TAB165 = test: as above; conditions: P. falciparum in erythrocytes, SYBR Green DNA, 72 h; series mostly up to 28.7 µM
Outline: as §3

W2 = test: as above; conditions: P. falciparum in erythrocytes, SYBR Green DNA, 72 h; series mostly up to 28.7 µM
Outline: as §3
Also: nearly all actives have a fitted effect of over 60% in size.

## CC1=CC(=O)C2C(C)(C)CC(O)CC2(C)C1CO (stereo not drawn)
CRL-7250
  max response: -38.7%
HEK293
  outcome: inactive
HaCat [1]
  max response: -3.16%
KB-3-1
  outcome: inactive
NIH3T3
  max response: 2.39%
HEK293T
  Potency: inactive

## CC1CCC2C(C)(C)C(O)CCC2(C)C12Cc1c(O)cc3c(c1O2)C(N)=NC3 (stereo not drawn)
CRL-7250
  max response: -9.29%
HEK293
  outcome: inactive
HaCat [1]
  outcome: inactive
KB-3-1
  outcome: inactive
NIH3T3
  outcome: inactive
HACAT [2]
  outcome: inactive
HEK293T
  Potency: inactive

## C=C[C@H]1[C@H](O[C@@H]2O[C@H](CO)[C@@H](O)[C@H](O)[C@H]2O)OC=C(C(=O)OC)[C@H]1C[C@@H]1N[C@H](C(=O)O)Cc2c1[nH]c1ccccc21
CRL-7250
  max response: 2.01%
HEK293
  outcome: inactive
HaCat [1]
  outcome: inactive
KB-3-1
  max response: -4.8%
NIH3T3
  max response: -2.92%
HACAT [2]
  outcome: inactive [at 17.4 µM]
HEK293T
  Potency: inactive

## c1ccc(Cc2ncc3c(n2)CCNCC3)cc1
CRL-7250
  max response: -2.57%
HEK293
  outcome: inactive
HaCat [1]
  max response: -4.11%
KB-3-1
  max response: 0.381%
NIH3T3
  outcome: inactive
HEK293T
  Potency: inactive

## CN[C@@H]1[C@@H](O)[C@@H](O[C@@H]2[C@@H](O)[C@H](O[C@H]3O[C@H](CN)[C@@H](O)[C@H](O)[C@H]3O)[C@@H](N)C[C@H]2NC(=O)[C@@H](O)CN)OC[C@]1(C)O
CRL-7250
  max response: -2.08%
HEK293
  outcome: inactive
HaCat [1]
  outcome: inactive
KB-3-1
  max response: -2.9%
NIH3T3
  outcome: inactive
HACAT [2]
  outcome: inactive
HEK293T
  Potency: inactive

## COc1cccc(-c2ccc([C@@H](Oc3cc(-c4ccc(C[C@H](N)C(=O)O)cc4)nc(N)n3)C(F)(F)F)cc2)c1
CRL-7250
  outcome: inactive
HEK293
  outcome: inactive
HaCat [1]
  outcome: inactive
KB-3-1
  outcome: inactive
NIH3T3
  outcome: inactive
HACAT [2]
  outcome: inactive
HEK293T
  Potency: inactive

## O=C(O[C@H]1[C@@H]2C[C@@H]3OC[C@@](O)([C@H]2[C@H](O[C@@H]2O[C@H](CO)[C@@H](O)[C@H](O)[C@H]2O)O3)[C@@H]1O)c1ccccc1
CRL-7250
  outcome: inactive
HEK293
  outcome: inactive
HaCat [1]
  outcome: inactive
KB-3-1
  outcome: inactive
NIH3T3
  outcome: inactive
HACAT [2]
  outcome: inactive [at 17.4 µM]
HEK293T
  Potency: inactive

## COC(=O)CC[C@@H](C)[C@H]1CC[C@H]2[C@@H]3CC(=O)[C@H]4C[C@H](OC(C)=O)CC[C@]4(C)[C@H]3CC[C@]12C
CRL-7250
  max response: -2.01%
HEK293
  outcome: inactive
HaCat [1]
  outcome: inactive
KB-3-1
  outcome: inactive
NIH3T3
  max response: -0.377%
HACAT [2]
  outcome: inactive
HEK293T
  Potency: inactive

## CC1CCC2(C(=O)OC3OC(CO)C(O)C(O)C3O)CCC3(C)C(=CCC4C5(C)CC(O)C(O)C(C)(C(=O)O)C5CCC43C)C2C1(C)O (stereo not drawn)
CRL-7250
  max response: 3.23%
HEK293
  outcome: inactive
HaCat [1]
  outcome: inactive
KB-3-1
  max response: 1.03%
NIH3T3
  outcome: inactive
HACAT [2]
  outcome: inactive [at 17.4 µM]
HEK293T
  Potency: inactive

## C=CC1(C)CC(O)C2(CCC3C(C)(C(=O)O)CCCC3(C)C2=O)C1 (stereo not drawn)
CRL-7250
  max response: -1.04%
HEK293
  outcome: inactive
HaCat [1]
  max response: -1.18%
KB-3-1
  outcome: inactive
NIH3T3
  max response: 1.85%
HEK293T
  Potency: inactive

## CC(=O)OCC(=O)O[C@@H]1[C@H]2[C@@H](OC(=O)c3ccccc3)[C@@H](C)C[C@]2(O)[C@H](OC(C)=O)C2(C)[C@H]3CC(C)(C)C(=O)[C@@H]3CC1(OC(C)=O)[C@@H]2OC(C)=O (stereo partly drawn)
CRL-7250
  max response: -0.187%
HEK293
  outcome: inactive
HaCat [1]
  outcome: inactive
KB-3-1
  max response: 9.67%
NIH3T3
  outcome: inactive
HACAT [2]
  outcome: inactive [at 17.4 µM]
HEK293T
  Potency: inactive

## CC(C)C(C(=O)N1CCCC1C(=O)O)N(C)C(=O)C(O)Cc1ccccc1 (stereo not drawn) (H-[PhLac]-[NMeV]-Pro-OH; configuration not given here)
CRL-7250
  outcome: inactive
HEK293
  outcome: inactive
HaCat [1]
  max response: -7.13%
KB-3-1
  outcome: inactive
NIH3T3
  max response: -4.85%
HEK293T
  Potency: inactive

## OC[C@H]1O[C@@H](n2cnc3c(NCc4ccc(O)cc4)ncnc32)[C@H](O)[C@@H]1O
CRL-7250
  Potency: 6.51 µM (active)
HEK293
  outcome: inactive
HaCat [1]
  max response: -13.2%
KB-3-1
  max response: -13.6%
NIH3T3
  outcome: inactive
HEK293T
  Potency: inactive

## COc1ccc2c3c1O[C@H]1C[C@@H](O)C=C[C@@]31CCN(C)C2
TAB113
  Potency: inactive
TAB165
  Potency: inactive
W2
  Potency: inactive
CRL-7250
  outcome: inactive
HEK293
  outcome: inactive
HaCat [1]
  outcome: inactive
KB-3-1
  outcome: inactive
NIH3T3
  max response: -4.93%
HACAT [2]
  outcome: inactive
HEK293T
  Potency: inactive

## C=CC(C)(O)CC/C=C(/C)C(=O)OC1C(OC2OCC(OC3OC(CO)C(O)C(O)C3O)C(OC3OCC(O)C(OC4OC(C)C(O)C(O)C4O)C3O)C2O)COC(OC(=O)C23CCC(C)(C)CC2C2=CCC4C5(C)CCC(OC6OC(CO)C(OC7OC(CO)C(O)C(OC8OCC(O)C(O)C8O)C7O)C(O)C6O)C(C)(C)C5CCC4(C)C2(C)CC3O)C1O (stereo not drawn)
CRL-7250
  outcome: inactive
HEK293
  outcome: inactive
HaCat [1]
  outcome: inactive
KB-3-1
  max response: -5.7%
NIH3T3
  outcome: inactive
HACAT [2]
  outcome: inactive [at 4.96 µM]
HEK293T
  outcome: inactive [at 4.96 µM]

## CC(=O)O[C@@H]1[C@H](O[C@@H]2OC[C@](O)(CO)[C@H]2O)[C@@H](O[C@@H]2O[C@@H](C)[C@H](O)[C@@H](O)[C@H]2O)[C@H](OC(=O)[C@]23CCC(C)(C)C[C@H]2C2=CCC4[C@@]5(C)C[C@H](O)[C@H](O[C@@H]6O[C@H](C(=O)O)[C@@H](O)[C@H](O)[C@H]6O)[C@@](C)(C(=O)O)C5CC[C@@]4(C)[C@]2(C)CC3)O[C@@H]1C (stereo partly drawn)
CRL-7250
  max response: -0.437%
HEK293
  outcome: inactive
HaCat [1]
  outcome: inactive
KB-3-1
  outcome: inactive
NIH3T3
  max response: 2.52%
HACAT [2]
  outcome: inactive [at 9.27 µM]
HEK293T
  outcome: inactive [at 9.27 µM]

## C[C@@H]1C[C@H](O)/C=C/[C@H](O)[C@@H](O)CC(=O)O1
CRL-7250
  max response: 2.61%
HEK293
  outcome: inactive
HaCat [1]
  max response: 3.57%
KB-3-1
  outcome: inactive
NIH3T3
  outcome: inactive
HEK293T
  Potency: inactive

## CC(CO[C@@H]1O[C@H](COC(=O)/C=C/c2ccc(O)c(O)c2)[C@@H](O)[C@H](O)[C@H]1O)C1(O)COC(=O)C1 (stereo partly drawn)
CRL-7250
  max response: -2.89%
HEK293
  outcome: inactive
HaCat [1]
  max response: 3.48%
KB-3-1
  max response: -4.71%
NIH3T3
  max response: -5.15%
HEK293T
  Potency: inactive

## COc1cc(C2OCC3C(c4ccc(OC5OC(CO)C(O)C(O)C5O)c(OC)c4)OCC23)ccc1O (stereo not drawn)
CRL-7250
  max response: -7.16%
HEK293
  outcome: inactive
HaCat [1]
  max response: -4.17%
KB-3-1
  max response: -0.0986%
NIH3T3
  max response: -0.3%
HEK293T
  Potency: inactive

## O=C(/C=C/c1ccc(O)cc1)O[C@H]1[C@@H]2C=CO[C@@H](O[C@@H]3O[C@H](CO)[C@@H](O)[C@H](O)[C@H]3O)[C@@H]2[C@@]2(CO)O[C@@H]12
CRL-7250
  max response: -3.08%
HEK293
  outcome: inactive
HaCat [1]
  max response: 1.73%
KB-3-1
  outcome: inactive
NIH3T3
  max response: 0.736%
HEK293T
  Potency: inactive

## CC(=O)OC1C(O)CC(O[C@@H]2O[C@H](CO)[C@@H](O)[C@H](O)[C@H]2O)C2CCC3C(=O)OC(c4ccoc4)CC3(C)C21 (stereo partly drawn)
CRL-7250
  max response: -4.25%
HEK293
  outcome: inactive
HaCat [1]
  max response: -6.02%
KB-3-1
  max response: 0.494%
NIH3T3
  outcome: inactive
HEK293T
  Potency: inactive

## C=C/C=C/[C@@H]1OC[C@H](/C=C/C=C/C)[C@H]1O
CRL-7250
  max response: -3.1%
HEK293
  outcome: inactive
HaCat [1]
  max response: -9.46%
KB-3-1
  outcome: inactive
NIH3T3
  max response: -1.27%
HEK293T
  Potency: inactive

## C=CCc1ccc(O[C@@H]2O[C@H](CO[C@@H]3O[C@@H](C)[C@H](O)[C@@H](O)[C@H]3O)[C@@H](O)[C@H](O)[C@H]2O)cc1
CRL-7250
  max response: -0.302%
HEK293
  outcome: inactive
HaCat [1]
  max response: 4.55%
KB-3-1
  max response: 2.9%
NIH3T3
  outcome: inactive
HEK293T
  Potency: inactive

## C/C=C(\C)C(=O)O[C@H]1[C@@H](O[C@]2(COC(=O)CC(C)C)O[C@H](COC(=O)C(C)C)[C@@H](OC(C)=O)[C@@H]2O)O[C@H](COC(C)=O)[C@@H](O)[C@@H]1O
CRL-7250
  outcome: inactive
HEK293
  outcome: inactive
HaCat [1]
  max response: 0.832%
KB-3-1
  max response: 4.8%
NIH3T3
  max response: 0.154%
HEK293T
  Potency: inactive
